{
  "source": "paper PMC7862700",
  "about": "“An all-to-all approach to the identification of sequence-specific readers for epigenetic DNA modifications on cytosine”",
  "assay_in_all_cases": "DAPPL (digital affinity profiling via proximity ligation, sequencing); 10 mM Tris-HCl pH 7.5, 50 mM NaCl, 1 mM DTT, 4% glycerol, room temperature, 30 min; GST-TFs on glutathione beads, 16-mer random dsDNA library, 0.1% formaldehyde crosslink after washing; high values mean tight binding",
  "key": {"[1]": {"molecular_target": "HSF1 (Homo sapiens, UniProt Q00613 1-529)", "sequence (Q00613 whole entry, the tested form may be a part)": "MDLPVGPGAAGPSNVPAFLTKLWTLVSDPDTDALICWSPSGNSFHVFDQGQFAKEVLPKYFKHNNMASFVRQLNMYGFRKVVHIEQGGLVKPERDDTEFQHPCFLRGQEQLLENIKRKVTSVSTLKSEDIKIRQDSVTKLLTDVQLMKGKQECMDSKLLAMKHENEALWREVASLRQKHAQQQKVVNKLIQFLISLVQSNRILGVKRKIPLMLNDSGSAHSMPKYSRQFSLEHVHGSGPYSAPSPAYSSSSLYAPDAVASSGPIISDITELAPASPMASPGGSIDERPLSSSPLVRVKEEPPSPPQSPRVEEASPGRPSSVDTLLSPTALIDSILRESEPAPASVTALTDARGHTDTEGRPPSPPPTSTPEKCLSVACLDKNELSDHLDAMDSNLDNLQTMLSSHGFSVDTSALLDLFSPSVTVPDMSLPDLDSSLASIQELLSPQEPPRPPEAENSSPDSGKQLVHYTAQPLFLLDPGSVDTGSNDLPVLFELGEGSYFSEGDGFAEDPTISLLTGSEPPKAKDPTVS", "conditions": "protein: recombinant; tags: N-terminal GST; chain copies: 3; dsDNA, one strand shown", "in_short": "(§1)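 After expression in yeast as GST fusions, human transcription factors were bound to glutathione beads, DNA-barcoded and mixed with a tag-only sample. The pools were incubated with 200 nmole of a 16-mer random double-stranded DNA library in Tris/NaCl/DTT/glycerol buffer (30 min, room temperature), washed and crosslinked with 0.1% formaldehyde. Proximity ligation with BsaI/T4 ligase ran for 1 h at 37 °C, before PCR amplification and sequencing on an Illumina NextSeq500. Binding signal is a hexamer's read frequency for a factor divided by its frequency for the tag-only sample.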"}, "[2]": {"molecular_target": "T1, ELF3 (Homo sapiens, UniProt P78545 1-371)", "T1 sequence": "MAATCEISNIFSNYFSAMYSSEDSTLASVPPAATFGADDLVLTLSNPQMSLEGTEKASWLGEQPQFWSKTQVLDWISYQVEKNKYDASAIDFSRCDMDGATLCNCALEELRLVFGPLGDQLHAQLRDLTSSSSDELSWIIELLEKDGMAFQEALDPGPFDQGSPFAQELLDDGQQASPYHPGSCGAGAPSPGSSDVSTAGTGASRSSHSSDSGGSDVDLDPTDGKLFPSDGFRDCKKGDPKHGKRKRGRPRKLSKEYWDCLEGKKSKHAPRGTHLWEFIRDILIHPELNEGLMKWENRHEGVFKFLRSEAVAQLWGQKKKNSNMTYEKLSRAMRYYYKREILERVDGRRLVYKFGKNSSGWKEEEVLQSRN", "conditions": "protein: recombinant; tags: N-terminal GST; dsDNA, one strand shown", "in_short": "as §1"}, "[3]": {"molecular_target": "T2, ETV7 (Homo sapiens, UniProt Q9Y603 1-341)", "T2 sequence": "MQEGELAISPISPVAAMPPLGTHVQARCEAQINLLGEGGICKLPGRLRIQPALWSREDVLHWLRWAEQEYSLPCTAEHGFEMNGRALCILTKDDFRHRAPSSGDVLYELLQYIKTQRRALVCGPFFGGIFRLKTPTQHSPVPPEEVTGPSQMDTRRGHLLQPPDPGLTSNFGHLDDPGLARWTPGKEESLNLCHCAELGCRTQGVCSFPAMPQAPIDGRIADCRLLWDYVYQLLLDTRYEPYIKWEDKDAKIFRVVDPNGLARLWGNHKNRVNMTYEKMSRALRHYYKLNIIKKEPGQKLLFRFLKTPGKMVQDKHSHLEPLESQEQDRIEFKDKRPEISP", "conditions": "protein: recombinant; tags: N-terminal GST; dsDNA, one strand shown", "in_short": "as §1"}, "[4]": {"molecular_target": "T3, GABPA (Homo sapiens, UniProt Q06546 1-454)", "T3 sequence": "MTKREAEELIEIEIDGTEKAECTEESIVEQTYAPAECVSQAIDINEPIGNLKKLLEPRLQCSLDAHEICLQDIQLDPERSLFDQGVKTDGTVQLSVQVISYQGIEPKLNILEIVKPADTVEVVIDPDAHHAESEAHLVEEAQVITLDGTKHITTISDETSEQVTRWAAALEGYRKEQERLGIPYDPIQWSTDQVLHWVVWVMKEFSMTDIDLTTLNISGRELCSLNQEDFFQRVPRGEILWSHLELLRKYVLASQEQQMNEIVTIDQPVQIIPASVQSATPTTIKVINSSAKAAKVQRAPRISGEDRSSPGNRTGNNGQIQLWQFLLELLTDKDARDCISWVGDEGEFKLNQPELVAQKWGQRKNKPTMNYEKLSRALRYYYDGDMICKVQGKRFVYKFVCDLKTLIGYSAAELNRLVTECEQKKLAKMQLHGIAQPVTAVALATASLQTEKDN", "conditions": "protein: recombinant; tags: N-terminal GST; dsDNA, one strand shown", "in_short": "as §1"}, "[5]": {"molecular_target": "ELF1 (Homo sapiens, UniProt P32519 1-619)", "sequence (P32519 whole entry)": "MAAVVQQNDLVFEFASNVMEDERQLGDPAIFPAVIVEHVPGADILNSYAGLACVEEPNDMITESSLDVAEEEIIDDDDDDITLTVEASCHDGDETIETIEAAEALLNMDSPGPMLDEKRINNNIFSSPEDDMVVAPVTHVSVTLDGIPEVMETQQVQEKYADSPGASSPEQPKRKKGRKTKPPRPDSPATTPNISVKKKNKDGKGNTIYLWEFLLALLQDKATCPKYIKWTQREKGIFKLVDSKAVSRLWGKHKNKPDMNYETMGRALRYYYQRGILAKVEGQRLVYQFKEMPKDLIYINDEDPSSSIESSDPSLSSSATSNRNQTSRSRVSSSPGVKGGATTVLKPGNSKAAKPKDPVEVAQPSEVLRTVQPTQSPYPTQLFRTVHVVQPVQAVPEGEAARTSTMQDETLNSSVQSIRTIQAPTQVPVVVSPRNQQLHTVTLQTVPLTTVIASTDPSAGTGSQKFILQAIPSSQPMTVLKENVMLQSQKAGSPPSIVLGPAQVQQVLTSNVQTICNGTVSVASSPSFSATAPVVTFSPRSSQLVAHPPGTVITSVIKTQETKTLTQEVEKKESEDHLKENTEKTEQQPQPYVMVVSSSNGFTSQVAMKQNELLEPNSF", "conditions": "protein: recombinant; tags: N-terminal GST; dsDNA, one strand shown", "in_short": "as §1"}, "[6]": {"molecular_target": "T4, ERG (Homo sapiens, UniProt P11308 1-479)", "T4 sequence": "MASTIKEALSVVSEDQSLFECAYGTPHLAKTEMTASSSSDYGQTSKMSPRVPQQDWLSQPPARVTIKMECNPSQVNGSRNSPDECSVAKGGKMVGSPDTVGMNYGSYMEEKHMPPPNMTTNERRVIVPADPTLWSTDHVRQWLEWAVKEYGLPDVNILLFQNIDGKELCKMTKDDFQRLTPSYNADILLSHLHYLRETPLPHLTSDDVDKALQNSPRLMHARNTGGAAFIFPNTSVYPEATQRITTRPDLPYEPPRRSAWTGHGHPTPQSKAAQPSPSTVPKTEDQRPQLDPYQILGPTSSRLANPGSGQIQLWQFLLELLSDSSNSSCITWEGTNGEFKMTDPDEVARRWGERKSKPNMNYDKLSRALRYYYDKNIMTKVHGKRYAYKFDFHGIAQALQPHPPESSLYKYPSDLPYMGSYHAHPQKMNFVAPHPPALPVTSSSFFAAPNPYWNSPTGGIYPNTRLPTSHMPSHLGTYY", "conditions": "protein: recombinant; tags: N-terminal GST; dsDNA, one strand shown", "in_short": "as §1"}, "[7]": {"molecular_target": "SPI1 (Homo sapiens, UniProt P17947 1-270)", "conditions": "protein: recombinant; tags: N-terminal GST; dsDNA, one strand shown", "in_short": "as §1"}, "[8]": {"molecular_target": "ETV1 (Homo sapiens, UniProt P50549 1-477)", "sequence (P50549 whole entry)": "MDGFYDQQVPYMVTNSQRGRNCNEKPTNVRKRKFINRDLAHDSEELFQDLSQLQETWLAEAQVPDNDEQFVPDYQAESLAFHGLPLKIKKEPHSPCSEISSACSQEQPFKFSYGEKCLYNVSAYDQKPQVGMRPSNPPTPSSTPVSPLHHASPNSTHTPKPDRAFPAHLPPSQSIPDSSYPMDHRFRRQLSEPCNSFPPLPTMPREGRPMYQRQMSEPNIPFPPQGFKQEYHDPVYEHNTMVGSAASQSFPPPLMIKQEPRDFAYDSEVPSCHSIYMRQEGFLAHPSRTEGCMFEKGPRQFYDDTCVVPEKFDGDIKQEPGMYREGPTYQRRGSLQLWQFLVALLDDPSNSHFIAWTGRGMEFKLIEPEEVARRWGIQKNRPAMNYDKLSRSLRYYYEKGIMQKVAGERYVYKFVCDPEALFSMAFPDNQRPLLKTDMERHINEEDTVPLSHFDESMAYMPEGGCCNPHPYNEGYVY", "conditions": "protein: recombinant; tags: N-terminal GST; dsDNA, one strand shown", "in_short": "as §1"}, "[9]": {"molecular_target": "T5, ETV3L (Homo sapiens, UniProt Q6ZN32 1-361)", "T5 sequence": "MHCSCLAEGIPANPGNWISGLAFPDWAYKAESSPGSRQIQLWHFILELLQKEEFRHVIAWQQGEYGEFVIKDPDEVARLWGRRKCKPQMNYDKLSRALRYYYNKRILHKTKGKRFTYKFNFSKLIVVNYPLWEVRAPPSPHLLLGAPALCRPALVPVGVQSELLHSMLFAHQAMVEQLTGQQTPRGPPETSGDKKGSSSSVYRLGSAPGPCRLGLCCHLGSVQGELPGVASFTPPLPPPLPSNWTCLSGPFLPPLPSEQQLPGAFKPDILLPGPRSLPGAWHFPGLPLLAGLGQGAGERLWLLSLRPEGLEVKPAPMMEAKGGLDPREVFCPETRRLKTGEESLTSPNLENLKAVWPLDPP", "conditions": "protein: recombinant; tags: N-terminal GST; dsDNA, one strand shown", "in_short": "as §1"}, "[10]": {"molecular_target": "T6, ELF5 (Homo sapiens, UniProt Q9UKW6-2 1-255)", "T6 sequence": "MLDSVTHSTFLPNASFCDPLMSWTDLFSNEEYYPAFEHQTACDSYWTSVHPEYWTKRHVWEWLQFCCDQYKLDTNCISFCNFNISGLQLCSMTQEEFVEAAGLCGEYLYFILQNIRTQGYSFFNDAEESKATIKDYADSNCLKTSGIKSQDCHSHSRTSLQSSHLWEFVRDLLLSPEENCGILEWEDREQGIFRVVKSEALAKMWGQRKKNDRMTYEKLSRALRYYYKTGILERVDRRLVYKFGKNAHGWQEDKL", "conditions": "protein: recombinant; tags: N-terminal GST; dsDNA, one strand shown", "in_short": "as §1"}, "[11]": {"molecular_target": "T7, ETV3 (Homo sapiens, UniProt P41162-2 1-143)", "T7 sequence": "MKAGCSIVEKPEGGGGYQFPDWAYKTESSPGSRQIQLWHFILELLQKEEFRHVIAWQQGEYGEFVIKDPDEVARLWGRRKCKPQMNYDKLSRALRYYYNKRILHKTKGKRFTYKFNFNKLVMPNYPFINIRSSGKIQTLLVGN", "conditions": "protein: recombinant; tags: N-terminal GST; dsDNA, one strand shown", "in_short": "as §1"}, "[12]": {"molecular_target": "ETV6 (Homo sapiens, UniProt P41212 1-452)", "sequence (P41212 whole entry)": "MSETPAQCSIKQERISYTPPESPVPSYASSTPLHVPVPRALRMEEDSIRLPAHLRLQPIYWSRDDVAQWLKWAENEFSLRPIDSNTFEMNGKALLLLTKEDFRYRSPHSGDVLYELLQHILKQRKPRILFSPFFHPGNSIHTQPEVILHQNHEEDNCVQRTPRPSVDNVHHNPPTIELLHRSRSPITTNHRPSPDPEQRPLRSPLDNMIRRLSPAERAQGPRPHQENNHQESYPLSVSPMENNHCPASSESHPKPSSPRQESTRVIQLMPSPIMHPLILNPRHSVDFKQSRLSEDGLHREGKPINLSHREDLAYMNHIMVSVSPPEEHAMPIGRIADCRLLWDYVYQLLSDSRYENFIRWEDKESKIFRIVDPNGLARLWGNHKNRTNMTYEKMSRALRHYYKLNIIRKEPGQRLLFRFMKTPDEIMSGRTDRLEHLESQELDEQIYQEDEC", "conditions": "protein: recombinant; tags: N-terminal GST; dsDNA, one strand shown", "in_short": "as §1"}},
  "data": [
    {"sequence": "AGCATA", "values": [
      {"measurement": "binding signal", "setting": "[1]", "value": "1.04 fold enrichment (6-mer frequency, TF over GST control)"},
      {"measurement": "binding signal", "setting": "[2]", "value": "1.01 fold enrichment (6-mer frequency, TF over GST control)"},
      {"measurement": "binding signal", "setting": "[3]", "value": "1.01 fold enrichment (6-mer frequency, TF over GST control)"}
    ]},
    {"sequence": "CTAGAC", "values": [
      {"measurement": "binding signal", "setting": "[4]", "value": "1.01 fold enrichment (6-mer frequency, TF over GST control)"},
      {"measurement": "binding signal", "setting": "[5]", "value": "1.09 fold enrichment (6-mer frequency, TF over GST control)"}
    ]},
    {"sequence": "GTGGAT", "values": [
      {"measurement": "binding signal", "setting": "[6]", "value": "1 fold enrichment (6-mer frequency, TF over GST control)"},
      {"measurement": "binding signal", "setting": "[7]", "value": "1.06 fold enrichment (6-mer frequency, TF over GST control)"}
    ]},
    {"sequence": "CAAAGA", "values": [
      {"measurement": "binding signal", "setting": "[5]", "value": "1.01 fold enrichment (6-mer frequency, TF over GST control)"},
      {"measurement": "binding signal", "setting": "[8]", "value": "1.02 fold enrichment (6-mer frequency, TF over GST control)"}
    ]},
    {"sequence": "AGGATT", "values": [
      {"measurement": "binding signal", "setting": "[9]", "value": "1.03 fold enrichment (6-mer frequency, TF over GST control)"}
    ]},
    {"sequence": "GGATTC", "values": [
      {"measurement": "binding signal", "setting": "[9]", "value": "1.02 fold enrichment (6-mer frequency, TF over GST control)"}
    ]},
    {"sequence": "GGAAAG", "values": [
      {"measurement": "binding signal", "setting": "[10]", "value": "1.12 fold enrichment (6-mer frequency, TF over GST control)"},
      {"measurement": "binding signal", "setting": "[11]", "value": "1 fold enrichment (6-mer frequency, TF over GST control)"},
      {"measurement": "binding signal", "setting": "[12]", "value": "1.06 fold enrichment (6-mer frequency, TF over GST control)"}
    ]}
  ]
}
